Test results taken from PubChem BioAssay (NCI).
The panel holds about 79,000 compounds, 15% with a hit somewhere; the sample as a whole holds those more often. Cut-off read from the data, not from the text of the source: active = growth inhibition above about 70%; inactive = the rest.

Key:
[1] = NCI Yeast Anticancer Drug Screen. Data for the rad50 strain (AID 155);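 note: 0% = growth of vehicle-only cultures of the same strain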; conditions: S. cerevisiae rad50 strain growth inhibition; at 50.0 µM; hits give high values
In short: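 Inhibition values express reduced yeast growth in compound-treated cultures relative to vehicle-treated controls.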

[2] = NCI Yeast Anticancer Drug Screen. Data for the mec2-1 strain (AID 157); conditions: S. cerevisiae mec2-1 strain, at 50.0 µM, hits give high values
In short: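 mec2-1 yeast strain, carrying an alteration in DNA damage repair or cell cycle control, was exposed to compounds; growth inhibition was measured relative to vehicle-treated controls.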

[3] = NCI Yeast Anticancer Drug Screen. Data for the mlh1 rad18 strain (AID 175); conditions: S. cerevisiae mlh1 rad18 strain growth inhibition; at 50.0 µM; hits give high values
In short: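 Growth inhibition of the yeast strain was measured after compound exposure and expressed relative to vehicle-treated controls. The strain carries defined defects in DNA damage repair.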

Measured: growth inhibition

CN(C)c1ccc(C2=C([O-])C(=C3C=CC(=[N+](C)C)C=C3)C2=O)cc1
inactive: [1] -10.4% | [2] -15.2% | [3] -5.55%

O=C1CCC2CN3CCc4c([nH]c5ccccc45)C3CC2C1 (configuration not stated)
inactive: [1] 26.2% | [2] 14.4% | [3] 32.7%

Cc1ccc(NC(=S)N(C)C)cc1C
inactive: [1] -2.7% | [2] -26.3% | [3] 1.1%

O=C1OC(=O)C2C1OC1C(=O)OC(=O)C12 (configuration not stated)
inactive: [1] -35.6% | [2] -33.1% | [3] -28.1%

c1ccc2c(c1)OCCOCCOc1ccccc1OCCOCCO2
inactive: [1] 3.15% | [2] 10.8% | [3] 15.1%

O=C(CC(CC(=O)c1ccccc1)c1ccco1)c1ccccc1
inactive: [1] 2.6% | [2] -17.2% | [3] -8.65%

O=C(CN1CCOCC1)Nc1cccc(C(F)(F)F)c1
inactive: [1] -33.7% | [2] -31.4% | [3] -35.4%

CCOc1ccc(NC(=S)NC2CCCCCCCCCCC2)cc1
inactive: [1] 15.7% | [2] 10.1% | [3] 32.9%

COc1ccc(/C=N\NC(=O)OC(C)(C)C)c(OC)c1OC
inactive: [1] -23.8% | [2] -33.4% | [3] -24.4%

COc1cc(/C=N\Nc2ccccc2[N+](=O)[O-])cc(OC)c1OC
inactive: [1] -11.4% | [2] -25.4% | [3] -12.9%

Cc1ccc(CNc2cc(C)ccn2)cc1
inactive: [1] 42.9% | [2] 23.9% | [3] 26.9%

Cc1ccc(S(=O)(=O)NCN2C(=O)c3ccccc3C2=O)cc1
inactive: [1] -3.75% | [2] -3.85% | [3] 1.55%

Cc1ccc(N2CSC(=S)N(c3ccc(C)cc3)C2)cc1
inactive: [1] -10.4% | [2] -25.9% | [3] 46.6%

CCCCCCCCCCCCOc1ccccc1
inactive: [1] 6.15% | [2] -14.3% | [3] 7.6%

O=[N+]([O-])c1cccc(S(=O)(=O)OCCOc2ccccc2)c1
inactive: [1] 30.7% | [2] 4.15% | [3] 17.6%

COC(=O)c1ccc2oc(=O)cc(C)c2c1O
inactive: [1] -7.6% | [2] -7.75% | [3] 11.7%

CCCCCCCCCCCC(O)CCCCC (configuration not stated)
inactive: [1] -15% | [2] -48.4% | [3] -38.9%

S=c1[nH]nc(NC2CCCCC2)s1
inactive: [1] -4.4% | [2] -12% | [3] -7.1%

Clc1ccc(C(c2cccs2)N2CCNCC2)cc1 (configuration not stated)
inactive: [1] 5.45% | [2] -2.75% | [3] 5.35%

Cc1ccc(CNc2cccc([N+](=O)[O-])c2)cc1
inactive: [1] 8.6% | [2] -13.6% | [3] 1.8%

CCCCCCCCCC(O)CCCCC (configuration not stated)
inactive: [1] -1.85% | [2] -21.2% | [3] 15.3%

CC(=O)NS(=O)(=O)c1ccc2sc(C)nc2c1
inactive: [1] -32% | [2] -22.6% | [3] -27.7%

C[N+]12OC3CC1C1OC1C2C3 (configuration not stated)
inactive: [1] -4.55% | [2] -9.4% | [3] 25.4%

O=C1OC(c2ccccc2)=N/C1=C/c1cccs1
inactive: [1] 6.85% | [2] -23.1% | [3] -24.8%

O=C1c2ccccc2C(=O)c2c1cccc2N1C(=O)C=CC1=O
inactive: [1] 51.2% | [2] 37.9% | [3] 63.7%

CN(Cc1ccccc1)Cc1ccccc1
inactive: [1] 8.4% | [2] -3.9% | [3] 14.7%

CCC(C)NCCNCCNC(C)CC (configuration not stated)
inactive: [1] -9% | [2] -11.1% | [3] 0.8%

COc1ccc(-c2cc(=O)c3c(C)cc(O)cc3o2)cc1OC
inactive: [1] 6.55% | [2] 7.6% | [3] 44.2%

COc1ccc(-c2coc3ccc4ccccc4c3c2=O)cc1OC
inactive: [1] 16% | [2] -15.1% | [3] 7.25%

c1ccc(-c2nc3ccc4ccccc4c3nc2-c2ccccc2)cc1
inactive: [1] -8.85% | [2] -35.2% | [3] 1.85%

O=CNC(Cc1ccc(O)cc1)C(=O)O (configuration not stated)
inactive: [1] 4.1% | [2] -30.4% | [3] -8.4%

CCCCOc1cc(C(=O)NCCN(CC)CC)c2ccccc2n1
inactive: [1] -2.1% | [2] -9.6% | [3] 1.9%

OCC1OC(Nc2ccccc2O)C(O)C(O)C1O (configuration not stated)
inactive: [1] 41.5% | [2] 15.6% | [3] 25.7%

Cc1ccc(S(=O)(=O)N2CCC(O)(c3ccccc3)CC2)cc1
inactive: [1] -3.05% | [2] -36.3% | [3] -2.7%

O=C1NC(=O)C(c2ccccc2)(C2CCC2)N1 (configuration not stated)
inactive: [1] -6.95% | [2] -33.1% | [3] -13.3%

O=C(/C=C/C=C/c1ccccc1)c1ccc(Cl)cc1
inactive: [1] -12.3% | [2] -27.4% | [3] 3.5%

CC1CCN(c2ccc([N+](=O)[O-])cc2)CC1
inactive: [1] -17.6% | [2] -29.9% | [3] -9.05%

N#C/C(=C/c1c(O)ccc2ccccc12)C(N)=O
inactive: [1] 33.7% | [2] 18.4% | [3] 60.9%

N#C/C(=C\c1ccc(-c2ccccc2)cc1)C(N)=O
inactive: [1] 32% | [2] 8.6% | [3] 27.6%

C[N+]12CCC34c5ccccc5NC3C3C(CC(=O)[O-])OCC=C(C1)C3CC42 (configuration not stated)
inactive: [1] -7.55% | [2] -45% | [3] -31%

O=C1NC(C2CC3C=CC2C3)Nc2ccccc21 (configuration not stated)
inactive: [1] 6.75% | [2] 0.8% | [3] 2.7%

O=[N+]([O-])c1ccc2nc3c(nc2c1)-c1cccc2cccc-3c12
inactive: [1] 2.15% | [2] -15.9% | [3] 12.3%

CCOC(=O)c1sc(N)c(C(=O)OCC)c1C
inactive: [1] -38.2% | [2] -46.8% | [3] -20.1%

COc1cc(-c2cc(=O)c3c(O)cc(O)cc3o2)cc(OC)c1OC
inactive: [1] -8.15% | [2] -10.7% | [3] 40%

Cc1ccccc1Nc1n[nH]c(=S)s1
inactive: [1] 46.1% | [2] 17.8% | [3] 33%

C[N+](C)(C)CN1C(=O)c2ccccc2C1=O
inactive: [1] -11.9% | [2] -29.2% | [3] -4.8%

O=C(N/N=C/c1ccc2c(c1)CCC2)c1cc2ccccc2cc1O
inactive: [1] 2.55% | [2] -8.15% | [3] 7.2%

COc1ccc(/C=C(\C#N)c2ccc(C)cc2)cc1OC
inactive: [1] 50.4% | [2] 52.8% | [3] 38.1%

CCN(CC#N)c1ccc(Nc2cc(Cl)ccc2Cl)cc1
inactive: [1] 8.75% | [2] -22.1% | [3] 0.3%

Cc1ccc2oc(C)[n+](CCC(=O)O)c2c1
inactive: [1] 15.7% | [2] 6.45% | [3] 42%

COc1ccc(C(C(N)=O)N2CCCC2)cc1 (configuration not stated)
inactive: [1] 1% | [2] -19.6% | [3] 16.6%

Cc1cccc(NNC(=S)Nc2ccccc2)c1
inactive: [1] 18.1% | [2] -14.8% | [3] 5.05%

CC12CC3CC(C(Cl)C(=O)O)(C1)CC(C(Cl)C(=O)O)(C3)C2 (configuration not stated)
inactive: [1] 52.1% | [2] 14.5% | [3] 46.6%

COc1cccc(CNc2ccc(SC)cc2)c1OC
inactive: [1] 10.2% | [2] 12.9% | [3] 18.9%

Cc1cc(Cl)ccc1NCN1C(=O)c2ccccc2C1=O
inactive: [1] -6.8% | [2] -8.9% | [3] 15.8%

COc1cc(/C=N\NC(=O)OC(C)(C)C)cc(OC)c1OC
inactive: [1] 6.25% | [2] -17.4% | [3] 10.5%

Nc1ccccc1CCc1ccccc1N
inactive: [1] 18.2% | [2] -10.1% | [3] 12.4%

CCCCCCCCCCCCCCCCOc1ccc(C)cc1
inactive: [1] -14.3% | [2] -29.5% | [3] -27.9%

CCCCCCCCCCCCCCCCOc1ccc(C(=O)NN)cc1N
inactive: [1] -18.6% | [2] -29.9% | [3] -14.6%

Cn1c(=S)sc2ccc3ccccc3c21
inactive: [1] -17.4% | [2] -11.1% | [3] -25.9%

S=C(S)NC1CCCCCCCCCCC1
inactive: [1] 45.8% | [2] 23.8% | [3] 39%

Oc1cc(Br)ccc1C=Nc1ccc(N2CCCCC2)cc1
inactive: [1] 25.4% | [2] 10.5% | [3] 17.8%

COc1ccc(NC(=S)N(C)C)cc1
inactive: [1] 19.5% | [2] -11% | [3] 3.1%

O=c1oc(-c2ccc(Cl)cc2)nc2cc(Cl)ccc12
inactive: [1] -20.6% | [2] -14.7% | [3] -20.8%

CCN(CC)CCN(C)CC(=O)Nc1ccccc1C
inactive: [1] 1.9% | [2] 6.3% | [3] 38.4%

CCOC(=O)C(C#N)N=Nc1ccccc1 (configuration not stated)
inactive: [1] 10.2% | [2] -7% | [3] 10.2%

CC1(c2ccc3ccccc3c2)CCC(=O)O1 (configuration not stated)
inactive: [1] -2.75% | [2] -30% | [3] -4.8%

CCN(CC)C(C(=O)Nc1ccccc1)C(=O)Nc1ccccc1
inactive: [1] 3.7% | [2] 2.8% | [3] -4.9%

CC(C)C(C(=O)c1ccccc1)c1ccccc1 (configuration not stated)
inactive: [1] -0.3% | [2] -10.1% | [3] -3.55%
